From PubChem BioAssay (NCI)
The panel holds about 83,000 compounds, 20% with a hit somewhere; the sample as a whole holds those more often.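 Growth was measured after 48 h exposure to one concentration of compound in 96-well plates. Values under 10 count as active.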 Activity calls are given as the source filed them.

Assays:
Assay in all cases: NCI-60 one-dose screen, 48 h (100 = growth as untreated, 0 = no growth, -100 = all killed)
HCT-15 colon = details: 10 µM unless noted
HT29 colon = details: 10 µM unless noted
SNB-75 CNS = details: 10 µM unless noted
SNB-19 CNS = details: 10 µM unless noted
U251 CNS = details: 10 µM unless noted
PC-3 prostate = details: 10 µM unless noted
SK-MEL-5 melanoma = details: 10 µM unless noted
UACC-62 melanoma = details: 10 µM unless noted
LOX IMVI melanoma = details: 10 µM unless noted
SK-MEL-28 melanoma = details: 10 µM unless noted
SK-MEL-2 melanoma = details: 10 µM unless noted
EKVX NSCLC = details: 10 µM
SN12C renal = details: 10 µM unless noted
UO-31 renal = details: 10 µM unless noted
TK-10 renal = details: 10 µM unless noted
ACHN renal = details: 10 µM unless noted
CAKI-1 renal = details: 10 µM unless noted
A498 renal = details: 10 µM unless noted
CCRF-CEM leukemia = details: 10 µM
MOLT-4 leukemia = details: 10 µM unless noted

Measured: growth

COc1cc(-c2nc(/C=C3/C(=O)Nc4ccccc43)c3ccccn23)cc(OC)c1OC
inactive: HCT-15 colon 73.6% | HT29 colon 62.5% | SNB-75 CNS 106% | SNB-19 CNS 90.7% | U251 CNS 91.6% | PC-3 prostate 57.8% | SK-MEL-5 melanoma 51.6% | UACC-62 melanoma 72.7% | LOX IMVI melanoma 72.3% | SK-MEL-28 melanoma 63% | SK-MEL-2 melanoma 43.7% | EKVX NSCLC 102% | SN12C renal 79.3% | UO-31 renal 41.9% | TK-10 renal 120% | ACHN renal 58.6% | CAKI-1 renal 58.2% | A498 renal 111% | CCRF-CEM leukemia 72.7% | MOLT-4 leukemia 62.8%

CC(=O)/C(=C/c1ccc(-c2ccccc2)cc1)C(=O)c1ccccc1
active: MOLT-4 leukemia 5.31%
inactive: HCT-15 colon 66.9% | HT29 colon 70.2% | SNB-75 CNS 79.7% | SNB-19 CNS 82.3% | U251 CNS 61% | PC-3 prostate 63.1% | SK-MEL-5 melanoma 87.3% | UACC-62 melanoma 80.5% | LOX IMVI melanoma 19.5% | SK-MEL-28 melanoma 96.2% | SK-MEL-2 melanoma 99.1% | EKVX NSCLC 100% | SN12C renal 92.7% | UO-31 renal 76.3% | TK-10 renal 103% | ACHN renal 88.3% | CAKI-1 renal 91.3% | A498 renal 96.5% | CCRF-CEM leukemia 38.6%

CN1CCN(Cc2ccc(NC(=O)c3ccc(C#Cc4c(N)ncc5ccc(F)cc45)cc3)cc2C(F)(F)F)CC1
inactive: CAKI-1 renal 42.7% | A498 renal 77.9%
active: HCT-15 colon -55.4% | HT29 colon -73.2% | SNB-75 CNS -15.1% | SNB-19 CNS -91.8% | U251 CNS -75.8% | PC-3 prostate -37.2% | SK-MEL-5 melanoma -91.2% | UACC-62 melanoma -73.3% | LOX IMVI melanoma -94.3% | SK-MEL-28 melanoma -97.8% | SK-MEL-2 melanoma -40.3% | EKVX NSCLC -59.1% | SN12C renal -71.3% | UO-31 renal -56.8% | TK-10 renal -42.2% | ACHN renal -92.6% | CCRF-CEM leukemia -40.2% | MOLT-4 leukemia -55.2%

CCCCCCCCCCCCCCCCCC1=NCCN1CCNC(C)=O
inactive: HCT-15 colon 74.6% | HT29 colon 57.3% | SNB-75 CNS 83.5% | SNB-19 CNS 101% | U251 CNS 79.1% | PC-3 prostate 80.3% | SK-MEL-5 melanoma 102% | UACC-62 melanoma 107% | SK-MEL-28 melanoma 98.1% | SK-MEL-2 melanoma 111% | EKVX NSCLC 80% | SN12C renal 104% | UO-31 renal 83.2% | TK-10 renal 103% | ACHN renal 91.4% | CAKI-1 renal 87.6% | A498 renal 78.4% | CCRF-CEM leukemia 40.3% | MOLT-4 leukemia 62.6%
active: LOX IMVI melanoma -14.6%

CC/C(=N\Nc1nc2ccccc2n1C)c1ccccn1
inactive: HCT-15 colon 18.5% | HT29 colon 21.2% | SNB-75 CNS 19.5% | SNB-19 CNS 18.8% | U251 CNS 10.4% | PC-3 prostate 26.5% | SK-MEL-28 melanoma 16.2% | SK-MEL-2 melanoma 37.6% | SN12C renal 13.6% | TK-10 renal 33.5%
active: SK-MEL-5 melanoma -50.7% | UACC-62 melanoma -13.9% | LOX IMVI melanoma -15% | EKVX NSCLC 6.6% | UO-31 renal -10.3% | ACHN renal 0.59% | CAKI-1 renal 2.28% | A498 renal -20.7% | CCRF-CEM leukemia 7.72% | MOLT-4 leukemia 1.52%

CCCCCCCCCCCCCCCCCC1=NCCN1CS(=O)(=O)O
active: HT29 colon 2.18% | LOX IMVI melanoma -2.88% | CCRF-CEM leukemia -5.55%
inactive: HCT-15 colon 41% | SNB-75 CNS 60.9% | SNB-19 CNS 80.4% | U251 CNS 64.5% | PC-3 prostate 39% | SK-MEL-5 melanoma 87.3% | UACC-62 melanoma 88.9% | SK-MEL-28 melanoma 103% | SK-MEL-2 melanoma 69.9% | EKVX NSCLC 80.1% | SN12C renal 53.2% | UO-31 renal 16.6% | TK-10 renal 89.4% | ACHN renal 47.7% | CAKI-1 renal 17.3% | A498 renal 87.2% | MOLT-4 leukemia 12.3%

COc1ccc(OC)c(Cn2cc3c(c2-c2ccccc2)CCc2cnoc2-3)c1
inactive: HCT-15 colon 45.5% | HT29 colon 30.4% | SNB-75 CNS 55.9% | SNB-19 CNS 65.5% | U251 CNS 53.4% | PC-3 prostate 41.1% | SK-MEL-5 melanoma 40.2% | UACC-62 melanoma 48.1% | LOX IMVI melanoma 61.6% | SK-MEL-28 melanoma 65.9% | SK-MEL-2 melanoma 74.2% | EKVX NSCLC 58.5% | SN12C renal 73% | UO-31 renal 59% | TK-10 renal 86.1% | ACHN renal 65.3% | CAKI-1 renal 28.9% | A498 renal 53.8% | CCRF-CEM leukemia 48.7% | MOLT-4 leukemia 47%

COC(=O)c1ccc2[nH]c(O)c(C(=Nc3ccc(N(C)C(=O)CN4CCN(C)CC4)cc3)c3cccc(OC)c3)c2c1
active: HCT-15 colon 7.72% | HT29 colon -2.16% | SNB-75 CNS -2.49% | SK-MEL-5 melanoma 6.71% | LOX IMVI melanoma 8.47% | SK-MEL-2 melanoma -0.0955% | SN12C renal 9.77% | TK-10 renal 0.964% | ACHN renal 6.22% | CAKI-1 renal 2.55% | A498 renal -14.9% | CCRF-CEM leukemia 7.19% | MOLT-4 leukemia -7.42%
inactive: SNB-19 CNS 12.7% | U251 CNS 11.7% | PC-3 prostate 20.3% | UACC-62 melanoma 36.6% | SK-MEL-28 melanoma 19.5% | EKVX NSCLC 38.7% | UO-31 renal 20.2%
